In PubChem BioAssay AID1851 (National Center for Advancing Translational Sciences (NCATS), 2009):
Out of some 16,000 compounds screened, about 5,100 (32%) were called active. Another 25% or so got no clear call; they are omitted. The list shows a part of the results. A number with no mark means an inactive call. The call rests on the fitted dose curve; in most records, active means well fitted curve in the direction sought with a large enough effect; inconclusive means small, poorly fitted or top-dose-only effect, or effect the other way; inactive means no such curve, though single readings can be large or run the other way.

target: Cytochrome P450 3A4 (Homo sapiens) (UniProt P08684); assay: Cytochrome panel assay with activity outcomes; conditions: recombinant CYP, pro-luciferin dealkylation, luminescence, p450-cyp3a4; series mostly up to 57.1 µM; activity, negative = inhibition: at the top concentration
Sequence (P08684 whole entry, looked up): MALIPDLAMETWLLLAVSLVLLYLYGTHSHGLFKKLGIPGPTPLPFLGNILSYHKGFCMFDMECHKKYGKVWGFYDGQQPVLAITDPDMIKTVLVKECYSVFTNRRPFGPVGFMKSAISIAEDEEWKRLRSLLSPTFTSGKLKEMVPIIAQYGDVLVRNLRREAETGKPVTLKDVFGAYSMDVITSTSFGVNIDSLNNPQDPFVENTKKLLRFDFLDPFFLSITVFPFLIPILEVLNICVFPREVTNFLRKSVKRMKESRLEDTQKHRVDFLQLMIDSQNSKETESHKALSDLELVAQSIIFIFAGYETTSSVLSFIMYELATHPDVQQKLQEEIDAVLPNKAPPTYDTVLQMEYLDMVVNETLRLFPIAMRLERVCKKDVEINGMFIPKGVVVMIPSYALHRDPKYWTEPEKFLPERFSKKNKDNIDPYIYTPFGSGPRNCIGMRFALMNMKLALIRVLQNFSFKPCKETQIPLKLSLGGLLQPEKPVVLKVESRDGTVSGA
On the % scale 0 is the no-effect control and ±100 the full control effect.

Compound	activity, negative = inhibition	AC50
O=C(Nc1ccc(F)cc1F)c1cccnc1Oc1cccc(C(F)(F)F)c1	-19.7%	
COc1ccn(C)c(=O)c1C#N	-6.41% [at 25.6 µM]	
O=C1OC(=O)[C@@H]2[C@@H]1[C@@H]1CC[C@H]2O1	7.25%	
CC[N+](CC)(CC)CCOc1cccc(OCC[N+](CC)(CC)CC)c1OCC[N+](CC)(CC)CC	2.58% [at 25.6 µM]	
CN(CCc1ccc(Cl)c(Cl)c1)[C@H]1CCCC[C@H]1N1CCCC1		12.6 µM (active)
NS(=O)(=O)c1ccc(-c2ccc([As](=O)(O)O)cc2)cc1	-4.52% [at 11.4 µM]	
O=c1[nH]c(=O)n(CCC2=CCCCC2)c(O)c1C=Nc1cccc(F)c1	inactive	
COc1cc2c(cc1OC)[C@H](C)NCC2	-4.58% [at 25.6 µM]	
N[C@H](CCl)C(=O)O	-5.68%	
O=c1cc(-c2ccc(O)cc2)oc2c([C@H]3O[C@@H](CO)[C@@H](O)[C@@H](O)[C@@H]3O)c(O)cc(O)c12	inactive	
CC(O)(CS(=O)(=O)c1ccccc1)C(=O)Nc1cccc(C(F)(F)F)c1 (centres undefined)		4.47 µM (active)
CC(C(=O)c1c[nH]c2ccccc12)N1CCSCC1 (centres undefined)	-1.61% [at 2.29 µM]	
C[N+]1(C)C2CC[C@H]1CC(OC(=O)[C@@H](CO)c1ccccc1)C2 (some centres undefined)	8.45% [at 11.4 µM]	
CC1(C)N=C(N)N=C(N)N1c1cccc(C(=O)Nc2ccc(S(=O)(=O)F)cc2)c1	17.5% [at 11.4 µM]	
Nc1nc(OCc2ccccc2)c2[nH]cnc2n1		7.94 µM (active)
COCCNC(=S)N1C2CCC1CC(NC(=O)NC13CC4CC(CC(C4)C1)C3)C2 (centres undefined)		3.16 µM (active)
CC(=O)O[C@H]1C[C@@H](O[C@@H]2[C@H](C)O[C@H](O[C@@H]3[C@H](C)O[C@H](O[C@@H]4CC[C@@]5(C)[C@@H](CC[C@]6(C)[C@]5(C)C[C@H](O)[C@]5(C)[C@@H](C7=CC(=O)OC7)CC[C@@]56O)C4)C[C@@H]3O)C[C@@H]2O)O[C@@H](C)[C@H]1O[C@H]1O[C@@H](CO)[C@@H](O)[C@@H](O)[C@@H]1O	-1.51% [at 25.6 µM]	
COc1ccc2c(c1O)-c1c(OC)c(OC)cc3c1[C@H](C2)N(C)CC3	-1.12% [at 25.6 µM]	
S=C=Nc1cccc(C2(N3CCCCC3)CCCCC2)c1		15.8 µM (active)
c1ccc2c(N3CCNCC3)cccc2c1	-7.57%	
O=C(NC1CCCCC1)NC1CC2CCC(C1)N2Cc1nnnn1Cc1ccc2c(c1)OCO2 (centres undefined)		3.16 µM (active)
CCCCC/C=C\C/C=C\C/C=C\C/C=C\CCCC(=O)Nc1ccc(O)cc1		5.01 µM (active)
CC(=O)O/C(=C1/C[C@H]2[C@@H]3CC=C4C[C@@H](OC(C)=O)CC[C@]4(C)[C@@H]3CC[C@]2(C)C1=O)C(F)(F)F	4.88% [at 11.4 µM]	
CCN1C[C@]2(COC(=O)c3ccccc3N3C(=O)C[C@H](C)C3=O)CC[C@H](OC)[C@@]34[C@@H]5C[C@H]6[C@H](OC)[C@H]5[C@](O)(C[C@@H]6OC)[C@@](O)([C@@H](OC)[C@@H]23)[C@@H]14	-19.7%	
O=C1c2cc([N+](=O)[O-])ccc2-c2ccc3c4ccc5c6c(ccc(c7ccc1c2c73)c64)C(=O)c1cc([N+](=O)[O-])ccc1-5	-21% [at 11.4 µM]	

Compound	activity, negative = inhibition	AC50
C[C@@H]1O[C@H](OC2[C@@H](O)[C@H](O)C(O)[C@H](O)[C@H]2O)[C@@H](N)C[C@@H]1N=C(N)C(=O)O (some centres undefined)	2.45% [at 11.4 µM]	
NP(N)(=O)NC(=O)c1ccc(F)cc1	-7.05%	
CCNC(=S)NC1CC2CCCC(C1)N2Cc1ccco1 (centres undefined)	-6.93% [at 2.29 µM]	
COc1ccc2[nH]cc(C3=CCNCC3)c2c1		1.26 µM (active)
O=[As](O)(O)c1ccc(N=Nc2ccc(O)cc2)cc1	-4.07% [at 11.4 µM]	
C(#CCN1CCCC1)CN1CCCC1	inactive	
COc1ccc(NC(=O)NC2CC3CCCC(C2)N3Cc2ccccc2)cc1 (centres undefined)	16.8%	
C[C@@]12CC[C@@H]3c4ccc(O)cc4CC[C@H]3[C@H]1CC[C@H]2O	2.5% [at 25.6 µM]	
Clc1ccccc1-c1cncnc1NCCc1cnc[nH]1		0.501 µM (active)
CN1CCN(c2ccc3ccccc3n2)CC1	inactive	
CC(C)CN1CCC2(CC1)CCN(S(C)(=O)=O)CC2	-10.9%	
O=C(CNS(=O)(=O)c1cccs1)N1CCC2(CC1)OCCO2	-9.14%	
CC1(C)CCC(C)(C)c2c1ccc(O)c2Cc1c(O)ccc2c1C(C)(C)CCC2(C)C	-26.4% [at 11.4 µM]	
N#CCCN	-6.05%	
NC[C@H](CP(=O)(O)O)c1ccc(Cl)cc1	-3.38%	
CC1=C2C(=O)[C@@H]3[C@@H](CC=C4C[C@@H](O)CC[C@@]43C)[C@H]2CC[C@@]12O[C@H]1C[C@H](C)CN[C@H]1[C@@H]2C	7.7% [at 11.4 µM]	
O=C(Nc1cccc(F)c1)N1CCCC2(CCN(C(=O)Oc3ccccc3)CC2)C1		15.8 µM (active)
NS(=O)(=O)C[C-]1C=C[CH]([Sb-]([Cl])([Cl])([Cl])([Cl])[Cl])C=C1.c1ccncc1 (centres undefined)	7.76% [at 11.4 µM]	
CCOP(=O)(CN(CC)CCNP(=O)(OCC)OCC)OCC	10.5% [at 2.29 µM]	
NCCc1c[nH]c2ccc(O)cc12	-20.5% [at 25.6 µM]	
C=C1CC[C@H](O)C/C1=C/C=C1\CCC[C@]2(C)[C@H]1CC[C@H]2[C@@H](C)CCCC(C)C	4.36% [at 25.6 µM]	
O=C(O)CCCC[C@H]1SC[C@H]2NC(=O)N[C@@H]21	inactive	
C[C@]1(O)CC[C@H]2[C@@H]3[C@@H](O)CC4=CC(=O)CC[C@@]4(C)[C@H]3CC[C@]21C	-2.12% [at 11.4 µM]	
C=C(CC1(CNP(=O)(c2ccccc2)c2ccccc2)CC1)c1ccccc1		3.98 µM (active)
Cc1ccc(S(=O)(=O)O[C@H]2CN3CCC2CC3)cc1	-7.01% [at 11.4 µM]	

Compound	activity, negative = inhibition	AC50
CN[C@H](Cc1ccccc1)c1cccc(OC)c1O	-2.26% [at 11.4 µM]	
c1ccc(N2CCC3(CCNCC3)CC2)cc1	-14.2%	
CC(C)c1nccn1Cc1ccc(Cl)cc1Cl	-9.57% [at 11.4 µM]	
O=C1N[C@@]2(CN3CCC2CC3)C(=O)N1CN(Cc1ccccc1)c1ccccc1	1.78% [at 11.4 µM]	
O=C(O)/C=C(\CC(=O)O)C(=O)O	-2.52% [at 11.4 µM]	
Nc1ncnc2c1ncn2[C@@H]1O[C@@H](COP(=O)(O)CP(=O)(O)OP(=O)(O)O)[C@H](O)[C@@H]1O	inactive	
Cc1[nH]c2ccc(O)cc2c1CCN	-14.9%	
CN(C)CCN(C)CCc1ccc(Cl)c(Cl)c1	-44.5%	
C[C@@]12CC[C@H](O[C@@H]3O[C@H](CO)[C@@H](O)[C@H](O)[C@@H]3O)C[C@@H]1CC[C@H]1[C@H]2CC[C@@]2(C)[C@@H](C3=CCOC3=O)CC[C@]12O	0.209% [at 11.4 µM]	
O[C@@H](c1cc(-c2ccccc2)nc2c1ccc1ccccc12)[C@@H]1CCCCN1	-0.102% [at 11.4 µM]	
C[C@@H]1O[C@H](O[C@H]2C[C@@H](O)[C@@]3(CO)[C@H]4[C@@H](O)C[C@]5(C)[C@@H](C6=CC(=O)OC6)CC[C@]5(O)[C@H]4CC[C@]3(O)C2)[C@@H](O)[C@H](O)[C@@H]1O	-4.78% [at 25.6 µM]	
N=C(N)n1cc(/C=N\N=C(N)N)cn1	-16.6% [at 11.4 µM]	
CCOC(=O)[C@@H]1[C@@H]2c3ccccc3-c3ccccc3[C@H]2C[C@H]1O	-1.52% [at 11.4 µM]	
CC(C)c1c(CN(C)[C@@H](C)Cc2ccccc2)n(C)n(-c2ccccc2)c1=O		3.98 µM (active)
c1csc(CN2CCC3(CCNCC3)CC2)n1	1.58%	
C=C(C)[C@H]1CC[C@]2(C(=O)O)CC[C@]3(C)[C@@H](CC[C@H]4[C@@]5(C)CC[C@@H](O)C(C)(C)[C@@H]5CC[C@@]43C)[C@H]12	-20.4% [at 25.6 µM]	
c1cc(CN2CC3(CCNCC3)C2)ccn1	-30.5%	
CC1=CC(=O)C2=C(C)C[C@@H](O)[C@@H]3[C@@H](OC(=O)[C@H]3C)[C@H]12	-15.3% [at 25.6 µM]	
O=C(O)C[C@H]1NCc2cc3ccccc3nc21	-6.42% [at 11.4 µM]	
C[C@H](OP(=O)(O)O)[C@H](N)C(=O)O	-9.79% [at 11.4 µM]	
CS(=O)(=O)N1CCCC(C(=O)N2CCC3(CC2)OCCO3)C1 (centres undefined)	1.72% [at 2.29 µM]	
C=C(C)[C@H]1CN[C@H](C(=O)O)[C@@H]1CC(=O)O	-13.9%	
N[C@H](Cc1c[nH]c2ccccc12)P(=O)(O)O	-2.01% [at 11.4 µM]	
O=C1NC(=S)NC(=O)C1=Cc1cccc2cc3ccccc3cc12	-17.5% [at 11.4 µM]	
